{
  "source": "PubChem BioAssay (Tox21)",
  "note": "Unmarked numbers belong to inactive results. Active and inactive are the calls of the source. Calls come from the whole dose curve; as a rule, active = well fitted curve in the direction sought with a large enough effect in the repeat runs; inconclusive = weak or mixed curves; inactive = flat fitted curve, though single readings scatter. % is set by controls: 0 for no effect and ±100 for the full control effect.",
  "data": [
    {"experiment": "qHTS assay to test for compound auto fluorescence at 460 nm (blue) in HEK293 cells (AID 720678)", "conditions": "blue autofluorescence 405/460 nm; series mostly up to 91.3 µM; fluorescence, % of triamterene: at the top concentration", "from_the_text": "National Center for Advancing Translational Sciences [NCATS]\nNIH Chemical Genomics Center [NCGC]\nU.S. Environmental Protection Agency [EPA]\nNational Institutes of Environmental Health Sciences [NIEHS]\nNational Toxicology Program [NTP]\nU.S. Food and Drug Administration [FDA]\nCompound auto fluorescence often interferes with screening of the compound library against various biological targets and signaling pathways. Some of these compounds may have fluorophoric properties. Such properties may interfere with the assay outputs resulting in false positives and/or negatives. To decrease such complications and ensure the compound activities are relevant in terms of biological response, the Tox21 10K compound library was screened for auto fluorescence.\nFrom the fluorophores used as reporter signals in our screening assays, the auto fluorescence equivalencies of compounds against three fluorophores have been evaluated: Triamterene, Fluorescein and Rose Bengal sodium for blue, green and red fluorescence, respectively. The fluorescence intensities were measured using Excitation/Emission wavelengths at 405/460nm, 485/535nm and 540/590nm for blue, green and red labels, respectively. This assay includes the blue fluorescence data.\nTox21 Assay Protocol Summary:\n2,000 HEK293 cells in 5 uL of culture medium containing 10% dialyzed FBS per well were dispensed into black wall/clear bottom 1536-well plates using a Multidrop Combi Dispenser (Thermo Scientific). The assay plates were incubated for 4-5 hr at 37C to allow cell attachment to the well bottom, followed by the transfer of 23 nL compound or DMSO vehicle by a pintool work station (Kalypsys, San Diego, CA). After the assay plates were incubated overnight at 37C and 5% CO2, fluorescence intensities in the assay plates were measured by an Envision (PerkinElmer, Shelton, CT) plate reader using three labels for measuring blue, green and red fluorescence at […] 460, 535 and 590nm respectively.", "values": [
      {"smiles": "CCC1(CCC(C)C)C(=O)NC(=O)NC1=O", "fluorescence, % of triamterene": "-0.147%"},
      {"smiles": "CN1C[C@H](C(=O)N[C@]2(C)O[C@@]3(O)[C@@H]4CCCN4C(=O)[C@H](Cc4ccccc4)N3C2=O)C=C2c3cccc4[nH]cc(c34)C[C@H]21", "outcome": "inactive"},
      {"smiles": "C[N+](C)(C)CC1CO1", "note": "(stereo not given)", "fluorescence, % of triamterene": "-0.0304%"},
      {"smiles": "NCCc1cc(O)c(O)cc1O", "fluorescence, % of triamterene": "0.0828% [at 46 µM]"},
      {"smiles": "C[N+](C)(C)CCOC(=O)C(O)(c1ccccc1)c1ccccc1", "fluorescence, % of triamterene": "0.165% [at 46 µM]"},
      {"smiles": "C[C@@H]1C[C@@H]([C@H](O)CC2CC(=O)NC(=O)C2)C(=O)[C@@H](C)C1", "outcome": "inactive"},
      {"smiles": "O=C(O)c1cc(I)cc(I)c1I", "fluorescence, % of triamterene": "0.0346% [at 95.7 µM]"},
      {"smiles": "CC(C)[C@@H](C(=O)O[C@@H](C#N)c1cccc(Oc2ccccc2)c1)c1ccc(Cl)cc1", "outcome": "inactive"},
      {"smiles": "Clc1ccccc1", "fluorescence, % of triamterene": "-0.0744%"},
      {"smiles": "CCCN(CCC)c1c([N+](=O)[O-])cc(C(C)C)cc1[N+](=O)[O-]", "outcome": "inactive"},
      {"smiles": "O=C=NC1CCCCC1", "fluorescence, % of triamterene": "-0.026%"},
      {"smiles": "C=CC(C)(CCC=C(C)C)OC(=O)c1ccccc1N", "note": "(stereo not given)", "fluorescence, % of triamterene": "-0.252%"},
      {"smiles": "O=C(NC(=O)c1cc(F)c(F)cc1Cl)Nc1cc(F)ccc1N1CCC(C(=O)O)CC1", "fluorescence, % of triamterene": "0.0105% [at 46 µM]"},
      {"smiles": "CC(C)(C)NCC(O)c1cc(Cl)c(N)c(C(F)(F)F)c1", "note": "(stereo not given)", "fluorescence, % of triamterene": "-0.204% [at 46 µM]"},
      {"smiles": "Nc1c(Br)cc(Br)c2c1C(=O)c1ccccc1C2=O", "fluorescence, % of triamterene": "-0.127% [at 18.6 µM]"},
      {"smiles": "COC(=O)C1(O)c2ccccc2-c2ccccc21", "fluorescence, % of triamterene": "0.0142%"},
      {"smiles": "O=C(O)COc1cc(Cl)c(Cl)cc1Cl", "outcome": "inactive"},
      {"smiles": "CCCC[P+](CC)(CCCC)CCCC", "note": "(tested in a mixture with another compound)", "fluorescence, % of triamterene": "-0.0262%"},
      {"smiles": "CC(=O)NNc1ccccc1", "fluorescence, % of triamterene": "0.053%"},
      {"smiles": "CN(C)N", "fluorescence, % of triamterene": "0.0487%"},
      {"smiles": "CCC1(CC)C(=O)NC(=O)NC1=O", "fluorescence, % of triamterene": "0.0281% [at 46 µM]"},
      {"smiles": "CCCCCCCCCCCCN=C(N)N", "fluorescence, % of triamterene": "-0.0427% [at 3.72 µM]"},
      {"smiles": "N#CC1(N=NC2(C#N)CCCCC2)CCCCC1", "fluorescence, % of triamterene": "-0.306%"},
      {"smiles": "Nc1cc(Cl)cc(C(=O)O)c1Cl", "outcome": "inactive"},
      {"smiles": "CCCCC(CC)COC(=O)c1c(Br)c(Br)c(Br)c(Br)c1C(=O)OCC(CC)CCCC", "note": "(stereo not given)", "fluorescence, % of triamterene": "1.11%"},
      {"smiles": "C[CH2][Hg][S]c1ccccc1C(=O)O", "outcome": "inactive"},
      {"smiles": "c1ccc2c(c1)sc1ccccc12", "outcome": "inactive"},
      {"smiles": "O=C1CC[C@@]2(O)[C@H]3Cc4ccc(O)c5c4[C@@]2(CCN3CC2CC2)[C@H]1O5", "fluorescence, % of triamterene": "0.0441% [at 46 µM]"},
      {"smiles": "CCCC(C)(COC(N)=O)COC(=O)NC(C)C", "note": "(stereo not given)", "outcome": "inactive"},
      {"smiles": "CCCCCl", "outcome": "inactive"},
      {"smiles": "CC(C)CCON=O", "outcome": "inactive"},
      {"smiles": "C=CCN1C[C@H](C)N([C@H](c2ccc(C(=O)N(CC)CC)cc2)c2cccc(OC)c2)C[C@H]1C", "fluorescence, % of triamterene": "-0.158% [at 46 µM]"},
      {"smiles": "CC1(C)CC(=O)CC(C)(C)N1[O]", "fluorescence, % of triamterene": "-0.0761%"},
      {"smiles": "O=C(O)C(F)(F)C(F)(F)C(F)(F)C(F)(F)C(F)(F)C(F)(F)C(F)(F)C(F)(F)F", "fluorescence, % of triamterene": "0.0611%"},
      {"smiles": "CCOC(=O)C1OC1(C)c1ccccc1", "note": "(stereo not given)", "outcome": "inactive"},
      {"smiles": "Clc1ccc(Cl)c(Cl)c1", "outcome": "inactive"},
      {"smiles": "C#C[C@]1(O)CC[C@H]2[C@@H]3CCC4=CC(=O)CCC4=C3C=C[C@@]21CC", "fluorescence, % of triamterene": "5.37% [at 46 µM]"},
      {"smiles": "Cc1ccc(N)c(C)c1", "outcome": "inactive"},
      {"smiles": "CCc1ccccc1N", "fluorescence, % of triamterene": "0.0021%"},
      {"smiles": "CCC1(C2=NCCN2)Cc2ccccc2O1", "note": "(stereo not given)", "fluorescence, % of triamterene": "-0.0107% [at 46 µM]"}
    ]}
  ]
}
